Test results reported in PubChem BioAssay AID1053173 (Broad Institute, 2014).
In all, about 1,500 compounds went through this assay and about 390 (26%) were called active. The rule behind the calls is not given here. A selection follows. Measured potencies and affinities stand elsewhere.

target: Histone-lysine N-methyltransferase NSD2 (Homo sapiens) (UniProt O96028); assay: blockers of NSD2 H4 peptide methylation – biochemical, AlphaScreen, cherry-picked samples, dose response (AID 1053173); conditions: 120 min; series mostly up to 10 µM; activity change, negative = inhibition: at the top concentration;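 note: 0% = neutral control wells and -100% = positive control wells on each plate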
Sequence (O96028 whole entry, looked up): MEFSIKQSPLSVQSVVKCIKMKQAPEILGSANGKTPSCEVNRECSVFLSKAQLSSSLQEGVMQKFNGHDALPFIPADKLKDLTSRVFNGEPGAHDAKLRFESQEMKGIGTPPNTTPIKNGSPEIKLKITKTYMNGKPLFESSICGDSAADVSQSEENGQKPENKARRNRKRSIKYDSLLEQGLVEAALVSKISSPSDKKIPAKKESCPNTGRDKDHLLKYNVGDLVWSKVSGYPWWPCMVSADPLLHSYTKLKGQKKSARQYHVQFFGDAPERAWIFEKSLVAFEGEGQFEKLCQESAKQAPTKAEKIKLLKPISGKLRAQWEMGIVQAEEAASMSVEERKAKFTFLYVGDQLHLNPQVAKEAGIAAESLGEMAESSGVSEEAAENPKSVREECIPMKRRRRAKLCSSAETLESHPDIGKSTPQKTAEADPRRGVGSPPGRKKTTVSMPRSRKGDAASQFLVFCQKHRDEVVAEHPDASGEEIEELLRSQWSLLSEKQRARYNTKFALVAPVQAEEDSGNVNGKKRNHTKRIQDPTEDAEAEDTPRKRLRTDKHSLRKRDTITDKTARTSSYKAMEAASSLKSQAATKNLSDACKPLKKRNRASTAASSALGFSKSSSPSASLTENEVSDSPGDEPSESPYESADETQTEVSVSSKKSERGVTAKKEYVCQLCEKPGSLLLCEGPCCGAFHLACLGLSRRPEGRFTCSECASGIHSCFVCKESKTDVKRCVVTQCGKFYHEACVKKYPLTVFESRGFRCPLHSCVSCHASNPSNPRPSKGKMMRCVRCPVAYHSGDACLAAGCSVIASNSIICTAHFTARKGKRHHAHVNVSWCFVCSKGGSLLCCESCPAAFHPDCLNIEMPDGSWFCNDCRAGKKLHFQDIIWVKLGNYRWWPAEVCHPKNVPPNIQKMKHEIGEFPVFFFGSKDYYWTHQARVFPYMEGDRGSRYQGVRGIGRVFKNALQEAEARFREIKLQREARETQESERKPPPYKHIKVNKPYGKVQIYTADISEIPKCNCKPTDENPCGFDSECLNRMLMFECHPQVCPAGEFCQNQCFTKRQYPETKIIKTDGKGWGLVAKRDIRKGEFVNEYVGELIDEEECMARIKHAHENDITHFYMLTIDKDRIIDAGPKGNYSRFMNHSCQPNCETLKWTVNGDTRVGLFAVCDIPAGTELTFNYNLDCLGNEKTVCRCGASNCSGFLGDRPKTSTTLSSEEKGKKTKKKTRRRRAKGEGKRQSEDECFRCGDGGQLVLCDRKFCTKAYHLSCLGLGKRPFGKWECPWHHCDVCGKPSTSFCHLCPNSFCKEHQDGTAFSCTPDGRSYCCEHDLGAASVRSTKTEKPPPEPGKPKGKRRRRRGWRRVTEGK

Question: For `O=C(NCc1cccnc1)c1ccc2c(c1)OCO2`, which “activity change, negative = inhibition” value is on record?
Answer: -4.15% (inactive)

Question: How did the “activity change, negative = inhibition” value turn out when `CS(=O)(=O)N(CC(=O)NCc1ccc2c(c1)OCO2)c1cccc(Cl)c1` was run?
Answer: 0.858% (inactive)

Question: How did the “activity change, negative = inhibition” value turn out when `C=CCOc1ccc(NC(=O)C2CC(=O)N(C(C)C)C2)cc1` (stereo not given) was run?
Answer: -0.242% (inactive)

Question: With `Oc1cccc(C=NCc2ccccc2)c1` as the compound, how does the “activity change, negative = inhibition” value read?
Answer: 1.51% (inactive)

Question: For `Oc1ccc(NCc2cccc(OCc3ccc(F)cc3)c2)cc1`, which “activity change, negative = inhibition” value is on record?
Answer: -5.89% (inactive)

Question: How did the “activity change, negative = inhibition” value turn out when `Cc1cccc(C(=O)NCC(=O)OCc2nnc(-c3ccccc3)o2)c1` was run?
Answer: 0.7% (inactive)

Question: With `COc1ccccc1NC(=O)C(C)OC(=O)CCNS(=O)(=O)c1cccc(C(F)(F)F)c1` (stereo not given) as the compound, how does the “activity change, negative = inhibition” value read?
Answer: 1.15% (inactive)

Question: `O=C(NCc1ccco1)c1nc(-c2ccccc2)n(-c2ccccc2)n1` was tested. Which “activity change, negative = inhibition” value did it give?
Answer: -2.2% (inactive)

Question: `CCOc1cc(N2CCOCC2)c(OCC)cc1NC(C)C(=O)N1CCN(CC)CC1` (stereo not given) was tested. Which “activity change, negative = inhibition” value did it give?
Answer: -1.64% (inactive)

Question: `CCCC(=O)c1ccc(O)cc1O` was tested. Which “activity change, negative = inhibition” value did it give?
Answer: 0.614% (inactive)

Question: `Cc1nc(COC(=O)c2cc(O)c3ccccc3c2O)cs1` was tested. Which “activity change, negative = inhibition” value did it give?
Answer: -1.16% (inactive)

Question: `COCCN1CC(=O)N2C(c3cccc(C)c3)c3[nH]c4ccccc4c3C[C@H]2C1=O` (stereo not given in full) was tested. Which “activity change, negative = inhibition” value did it give?
Answer: -2.11% (inactive)

Question: Which “activity change, negative = inhibition” value does the source give for `COc1ccc(C2CC(=O)c3c(C)nc(N4CCN(c5ccccc5)CC4)nc3C2)cc1` (stereo not given) here?
Answer: 0.827% (inactive)

Question: For `CCOCCCNC(=O)Cn1cc2c(n1)-c1c(oc(C(=O)N3CCCC3)c1C)CC2`, which “activity change, negative = inhibition” value is on record?
Answer: 0.254% (inactive)

Question: `O=C(NC1CCCC1)c1cc(-c2ccc(Cl)cc2Cl)on1` was tested. Which “activity change, negative = inhibition” value did it give?
Answer: -3.59% (inactive)

Question: How did the “activity change, negative = inhibition” value turn out when `CC1CN(C(=O)COC(=O)/C=C/c2ccccc2)CC(C)O1` (stereo not given) was run?
Answer: -1.51% (inactive)

Question: For `Cc1cccc(OCCn2c(=S)[nH]c3ccccc32)c1`, which “activity change, negative = inhibition” value is on record?
Answer: -3.36% (inactive)

Question: How did the “activity change, negative = inhibition” value turn out when `Cc1cccc(Nc2nc(NCc3ccco3)nc(N)c2[N+](=O)[O-])c1` was run?
Answer: -4.37% (inactive)

Question: Which “activity change, negative = inhibition” value does the source give for `CC1=CCC2C(=O)N(c3cccc(C(=O)N(C)C4CCCCC4)c3)C(=O)C2C1` (stereo not given) here?
Answer: 0.384% (inactive)

Question: `CCN(CC)CCOc1ccc(C=NNc2nc3c([nH]2)c(=O)n(C)c(=O)n3C)cc1` was tested. Which “activity change, negative = inhibition” value did it give?
Answer: -11.9% (inactive)

Question: Which “activity change, negative = inhibition” value does the source give for `COc1ccc(CNC(=O)c2nnn(-c3cccc(C(F)(F)F)c3)c2N)cc1` here?
Answer: 4.73% (inactive)

Question: For `CC(=O)Nc1ccc(C(=O)OCC(=O)/C(C#N)=C(\C)N)cc1`, which “activity change, negative = inhibition” value is on record?
Answer: -2.9% (inactive)

Question: With `O=C(Nc1nccs1)c1ccc2nccnc2c1` as the compound, how does the “activity change, negative = inhibition” value read?
Answer: -5.53% (inactive)

Question: With `CC1CCCCC1NC(=O)COC(=O)c1ccc2c(=O)n3c(nc2c1)CCC3` (stereo not given) as the compound, how does the “activity change, negative = inhibition” value read?
Answer: -1.1% (inactive)

Question: `Cc1ccc(NC(=O)CCN2CCN(C/C=C/c3ccccc3)CC2)cc1C` was tested. Which “activity change, negative = inhibition” value did it give?
Answer: -7.29% (inactive)

Question: `CCCCOc1ccc(-c2ncc(N)cn2)cc1` was tested. Which “activity change, negative = inhibition” value did it give?
Answer: 7.56% (inactive)

Question: Which “activity change, negative = inhibition” value does the source give for `O=C(O)CC1S/C(=N/N=C/c2ccc(-c3ccc(Cl)cc3[N+](=O)[O-])o2)NC1=O` (stereo not given) here?
Answer: -8.04% (inactive)

Question: With `COc1ccccc1OCC(=O)Nc1ccccc1C(=O)N1CCCC1` as the compound, how does the “activity change, negative = inhibition” value read?
Answer: -4.11% (inactive)

Question: Which “activity change, negative = inhibition” value does the source give for `COc1ccccc1NC(=O)c1ccc(-n2cccn2)nc1` here?
Answer: -1.08% (inactive)

Question: With `CC12CC3(C)CC(C)(C1)CC(C(=O)NC1=NCCS1)(C2)C3` as the compound, how does the “activity change, negative = inhibition” value read?
Answer: 2.75% (inactive)

Question: `Cc1oc(-c2cccs2)nc1CN1CCN(C2CCCC2)C(CCO)C1` (stereo not given) was tested. Which “activity change, negative = inhibition” value did it give?
Answer: -3.19% (inactive)

Question: With `COC(=O)c1nn(C)c(=O)[nH]c1=O` as the compound, how does the “activity change, negative = inhibition” value read?
Answer: 1.85% (inactive)

Question: How did the “activity change, negative = inhibition” value turn out when `CC(=O)c1c(C)[nH]c(C(=O)CSc2nnc(-c3ccco3)n2Cc2ccccc2)c1C` was run?
Answer: 3.53% (inactive)

Question: How did the “activity change, negative = inhibition” value turn out when `CC1=NN(c2ccc(S(=O)(=O)O)cc2Cl)C(=O)C1` was run?
Answer: 4.11% (inactive)

Question: Which “activity change, negative = inhibition” value does the source give for `CCCCN(C)C(=O)C1CCN(Cc2cccc(OCc3ccccc3)c2)CC1` here?
Answer: -1.82% (inactive)

Question: How did the “activity change, negative = inhibition” value turn out when `O=C(NCc1ccc(F)cc1)C1CCCN1S(=O)(=O)c1ccccc1C(F)(F)F` (stereo not given) was run?
Answer: 4.09% (inactive)

Question: For `CCN1CCCC1CNC(=O)c1ccc2c(c1)N(Cc1cccc(Cl)c1)C(=O)c1ccccc1S2(=O)=O` (stereo not given), which “activity change, negative = inhibition” value is on record?
Answer: -7.05% (inactive)

Question: How did the “activity change, negative = inhibition” value turn out when `COC(=O)c1sc(S(=O)(=O)Nc2ccc(C)c(C)c2)c(C(=O)OC)c1C` was run?
Answer: -4.84% (inactive)

Question: Which “activity change, negative = inhibition” value does the source give for `COc1cc2c(oc(=O)c3cc(C)cc(OC)c32)c2c(C3OC(C)C(O)C(C)(O)C3O)ccc(O)c12` (stereo not given) here?
Answer: -1.96% (inactive)

Question: With `COc1cccc(C2c3c(oc4ccccc4c3=O)C(=O)N2CCCN(C)C)c1OC` (stereo not given) as the compound, how does the “activity change, negative = inhibition” value read?
Answer: -0.912% (inactive)

Question: Which “activity change, negative = inhibition” value does the source give for `Cc1[nH][nH]c(=O)c1C(c1ccc2c(c1)OCO2)c1c(C)[nH][nH]c1=O` here?
Answer: -2.41% (inactive)

Question: How did the “activity change, negative = inhibition” value turn out when `Cc1cccc(C)c1NC(=S)N(CCCN1CCN(C)CC1)Cc1cccs1` was run?
Answer: -1.78% (inactive)

Question: For `O=C(COC(=O)c1ccc([N+](=O)[O-])s1)Nc1ccccc1`, which “activity change, negative = inhibition” value is on record?
Answer: -2.69% (inactive)

Question: `O=C(Cc1ccc(Br)cc1)Nc1ncc([N+](=O)[O-])s1` was tested. Which “activity change, negative = inhibition” value did it give?
Answer: -2.73% (inactive)

Question: With `Cc1ccc2[nH]c3c(c2c1)CN(C(=O)CN(C)CC1OCCO1)CC3` as the compound, how does the “activity change, negative = inhibition” value read?
Answer: -1.22% (inactive)

Question: Which “activity change, negative = inhibition” value does the source give for `CN1CCCCCC1=Nc1ccc([N+](=O)[O-])cc1` here?
Answer: -6.03% (inactive)

Question: `N#Cc1ccc(CSc2ncccn2)cc1` was tested. Which “activity change, negative = inhibition” value did it give?
Answer: -3.28% (inactive)

Question: `COc1ccc2ccccc2c1C1CC(=O)N2CN(C)CSC2=C1C#N` (stereo not given) was tested. Which “activity change, negative = inhibition” value did it give?
Answer: -2.35% (inactive)

Question: `Cc1cccc(C(=O)Nc2cccc(-c3cnc4ccccc4n3)c2)c1` was tested. Which “activity change, negative = inhibition” value did it give?
Answer: 0.722% (inactive)

Question: With `C/C(=N\O)C(C)Oc1ccc(Cl)cc1` (stereo not given) as the compound, how does the “activity change, negative = inhibition” value read?
Answer: -0.765% (inactive)

Question: With `NC(=O)c1oc2ccc(Cl)cc2c1N` as the compound, how does the “activity change, negative = inhibition” value read?
Answer: 2.14% (inactive)

Question: How did the “activity change, negative = inhibition” value turn out when `CCc1ccc(N2CN=c3s/c(=C\c4ccccc4)c(=O)n3C2)cc1` was run?
Answer: -0.972% (inactive)

Question: Which “activity change, negative = inhibition” value does the source give for `CCN1CCN(Cc2nc(N)nc(Nc3ccc(C)c(C)c3)n2)CC1` here?
Answer: -4.72% (inactive)

Question: How did the “activity change, negative = inhibition” value turn out when `CSc1nnc2c(n1)OC=Nc1ccccc1-2` was run?
Answer: -1.34% (inactive)

Question: With `COc1ccc(C2N(C(=O)C(F)(F)F)C(C)CN2S(=O)(=O)c2ccc(C)cc2)cc1` (stereo not given) as the compound, how does the “activity change, negative = inhibition” value read?
Answer: 3.6% (inactive)
